Bioassay records (PubChem)
Compounds with a hit are over-represented: about 3.4% of the library has one in this group of screens.
ERa coact inh – ERα–SRC-1 coactivator interaction inhibitors, primary screen, biochemical, TR-FRET, ERα LBD, estradiol-bound; TR-FRET ER-alpha LBD / SRC-1 peptide; inhibition, % at 25.6 µM; 86,000 tested, 1.7% active; AID 629, 2007; in the data active means inhibition above about 50%;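 further: 0% = receptor plus peptide control and 100% = peptide only without receptor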
ERa coact pot – enhancers of ERα–SRC-1 coactivator binding, primary screen, biochemical, TR-FRET, ERα LBD, low estradiol. Estrogen receptor (Homo sapiens), P03372. TR-FRET ERalpha-LBD/SRC-Cy5 coactivator binding, 2 h; 100 = basal binding, no effect. coactivator binding (% of control), % at 25.6 µM. 86,000 tested, 1.3% active. AID 639, 2007; in the data active means activity above about 200%;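 further: binding measured in presence of low estradiol as agonist stimulus; 0% = peptide alone without receptor and 100% = receptor with peptide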
ERb SRC1 inh – inhibitors of ERβ-SRC1 coactivator interaction, primary screen, biochemical, TR-FRET, ERβ LBD, SRC-1 peptide; AID 633, 2007; TR-FRET ER-beta LBD / SRC1-Cy5 peptide binding; receptor agonist-loaded with 1 µM estradiol; 86,000 tested, 1.3% active; inhibition, % at 25.6 µM;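 active means compounds whose percent inhibition of the receptor-coactivator binding signal exceeds about 50% in the single-dose screen, limit read from the data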;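 further: 0% = receptor plus peptide wells without compound and 100% = peptide-only wells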
PTPN22 inh 2 – PTPN22 phosphatase inhibitors, primary screen, biochemical, DiFMUP fluorescence, 2 µM | 96,000 tested, 0.21% active | recombinant LYP catalytic domain | Tyrosine-protein phosphatase non-receptor type 22 (Homo sapiens), Q9Y2R2 | inhibition, % at 2 µM;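 active means inhibition at 2 µM at or above a set limit, the screen mean plus 3 SD, cut at about 24% in these data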;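 further: 0% = DMSO with enzyme and 100% = enzyme fully blocked by orthovanadate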
LYP act – LYP phosphatase activators, primary screen, biochemical, DiFMUP fluorescence, 2 µM. Tyrosine-protein phosphatase non-receptor type 22 (Homo sapiens), Q9Y2R2. recombinant LYP; 0 = plate median, 100 = signal doubled. activation, % at 2 µM. 96,000 tested, 0.11% active. AID 697, 2007;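 active means activation at 2 µM above a set limit, the mean plus 5 SD, cut at about 37% in these data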
FAK inh – FAK kinase inhibitors, primary screen, biochemical. inhibition, %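 (tested at 7 µM)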. AID 727, 2007. biochemical FAK kinase activity assay. 97,000 tested, 0.84% active. Focal adhesion kinase 1 (Homo sapiens), Q05397; in the data active means inhibition above about 19%;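 further: 0% = DMSO and 100% = reference compound high control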
Starred values were filed as active, the others as inactive; x = no result shown; [ ] = dose if it differs, or a comment.

SMILES	ERa coact inh	ERa coact pot	ERb SRC1 inh	PTPN22 inh 2	LYP act	FAK inh
CCC(=O)Nc1ccc(-c2nn3c(C)nnc3s2)cc1	-8	91	2	-5	5	-1
Cc1cc(SCC(=O)c2cc3ccccc3o2)nc2ccccc12	2	228*[fluorescence artefact?]	-1	16	-14	1
Cc1csc2nc(CCNS(=O)(=O)c3ccc4c(c3)OCCO4)cn12	54*	58	24	6	-6	-3
Cc1c(Br)c([N+](=O)[O-])nn1CC(=O)NCc1cccnc1	7	107	1	-16	17	1
CCn1c2ccccc2c2cc(C3C(C#N)=C(C)NC(C)=C3C#N)ccc21	6	215*	4	-5	2	9
Cc1onc(-c2ccccc2Cl)c1C(=O)NCc1cccnc1	52*	102	2	x	x	x
Cc1cc(C)c2cc(C#N)c(N3CCCC3)nc2c1	51*[fluorescence artefact?]	119	25	0	-1	9
CC(=O)Nc1cccc(C(=O)Nc2ccccc2C(=O)O)c1	-3	116	-6	4	-1	-7
O=C(Cn1c(=O)n(Cc2ccco2)c(=O)c2ccccc21)Nc1cccc(Cl)c1	7	144	5	x	x	x
O=S(=O)(Nc1nc2ccccc2nc1N1CCN(c2ccccc2F)CC1)c1ccc(Cl)cc1	4	89	2	14	-12	-6
CCc1ccc(Nc2nc(N)nc(CSc3nnnn3-c3ccccc3)n2)cc1	41	312*	41	-9	7	4
O=C/C(=C\Nc1ccccn1)c1nc2cc(Cl)ccc2o1	66*[fluorescence artefact?]	102	28	-7	2	-8
CCc1cccc(CC)c1NC(=O)CN1CC(C)SC1=NC1CCCCC1 (configuration not stated)	-4	102	-5	7	-4	3
O=C(Nc1cc(C(F)(F)F)ccc1N1CCOCC1)C1Cc2ccccc2CN1C(=O)c1ccco1 (configuration not stated)	91*[fluorescence artefact?]	14	55*	3	-2	6
CCc1ccc2c(COC(=O)c3n[nH]c4ccccc34)cc(=O)oc2c1	32	161	18	-6	5	3
C=CCOc1ccccc1/C=c1\sc2nc(-c3oc4ccccc4c3C)nn2c1=O	-16	97	-17	5	-6	-3
COC(=O)CCC/C=C1/SCC(NC(=O)c2ccccc2)C1=O (configuration not stated)	5	100	4	5	-9	-1
CS(=O)(=O)N(Cc1ccccc1)c1ccccc1C(=O)N1CCN(c2ccccc2)CC1	1	105	-7	10	-9	-2
COc1cc(C(=O)NCc2ccc(C)cc2)ccc1OCc1c(C)noc1C	-9	104	-14	-5	8	1
O=Nc1c(O)n(Cc2ccc(Cl)c(Cl)c2)c2ccccc12	x	x	x	-2	6	11
O=C(CSc1nn(-c2ccc(F)cc2)c(=S)s1)NC(=O)NCc1ccco1	67*[fluorescence artefact?]	72	47	6	-7	3
Cn1c(SCC#N)nnc1-c1cnccn1	1	81	22	-4	0	-1
COc1ccc(NC(=O)Nc2ccc(Cc3ccncc3)cc2)cc1OC	x	x	x	4	-1	14
COc1ccc2cc3cc(C(=O)N4CCN(Cc5ccc6c(c5)OCO6)CC4)oc3nc2c1	x	x	x	26*	-27	1
CCCC(=O)NC1C2CC3CC(C2)CC1C3 (configuration not stated)	83*[fluorescence artefact?]	99	2	-8	12	3
SMILES	ERa coact inh	ERa coact pot	ERb SRC1 inh	PTPN22 inh 2	LYP act	FAK inh
Cc1ccc(S(=O)(=O)c2nc(-c3ccc(F)cc3)oc2SCC(=O)NCC2CCCO2)cc1 (configuration not stated)	39	310*[fluorescence artefact?]	15	2	-4	1
CN(C(=O)CSc1nnc(Nc2ccccc2)s1)c1c(N)n(Cc2ccccc2)c(=O)[nH]c1=O	x	x	x	7	-5	-1
C/C(N)=C(/C#N)C(=O)CSc1nnc(-c2ccc3c(c2)OCO3)o1	x	x	x	-4	5	2
COc1ccc(-c2nc(Cn3c(SCc4ccccc4F)nc4ccncc43)c(C)o2)cc1	-2	458*[fluorescence artefact?]	21	1	-2	10
CCC(=O)Nc1cccc(NC(=O)c2cccc([N+](=O)[O-])c2)c1	x	x	x	6	-3	-10
O=C(Nc1cccnc1)c1ccc(S(=O)(=O)N2CCCCCC2)cc1	52*[fluorescence artefact?]	21	47	-3	-1	3
Cc1cccc(NC(=O)Cn2c(=O)oc3ccccc32)c1	x	x	x	5	-7	1
CCOC(=O)Cc1nn(C)c(=O)c2ccccc12	2	97	63*	-4	4	7
C/C(N)=C(/C#N)C(=O)CSc1nnc(-c2ccc(OC(F)F)cc2)o1	56*	58	62*	0	-2	4
C=CCn1c(SCc2cc(=O)n3ccsc3n2)nnc1C1CCCCC1	82*[fluorescence artefact?]	75	55*[fluorescence artefact?]	4	-7	10
CCc1nc(SCC(=O)Nc2nccs2)c2oc3ccccc3c2n1	56*[fluorescence artefact?]	138	42	x	x	x
CC1CCC2(CC1)N=C(N)Nc1nc3ccccc3n12 (configuration not stated)	63*[fluorescence artefact?]	38	4	-11	13	-3
CCn1nnc(NC(=O)c2cccc(-c3cc4ccccc4oc3=O)c2)n1	2	93	2	2	-4	-1
CCCN(CCC)S(=O)(=O)c1ccc(C(=O)N2CCOCC2)cc1	-6	93	-5	-6	3	0
O=C(NNC(=O)c1ccccc1Br)c1ccc(SCC2CCCO2)c([N+](=O)[O-])c1 (configuration not stated)	2	85	-7	8	-6	-1
COc1cc(-c2nc(-c3ccccc3)c(-c3cccs3)[nH]2)cc(OC)c1OC	18	252*	-5	1	-2	4
Cc1ccc(-c2cc(-c3ccc4c(c3)OCO4)c(C#N)c(N)n2)o1	82*[fluorescence artefact?]	18	27	2	-2	4
NC(=O)CSc1ncnc2c1oc1ccccc12	14	70	11	-6	2	-23
Cc1cc(C)cc(OCc2nc3ncc(Br)cc3[nH]2)c1	57*	333*[fluorescence artefact?]	42	0	0	-44
COc1ccccc1N1CCN(C(=O)c2ccc3nc(-c4ccco4)c(-c4ccco4)nc3c2)CC1	68*[fluorescence artefact?]	57	66*	10	-7	13
COc1ccc(NC(=O)c2cccc(Cn3cc(Br)cn3)c2)cn1	16	104	13	-8	8	1
COc1ccc2cc(CCNC(=O)c3c(-c4ccccc4Cl)noc3C)c(=O)[nH]c2c1	14	108	16	x	x	x
Cc1ccc2nc(Nc3nc(=O)c4ccccc4n3C)nc(C)c2c1	60*	71	43	x	x	x
COc1cccc2cc(C(=O)Nc3cccnc3N3CCOCC3)c(=O)oc12	-18	289*	1	4	-7	1
COc1ccccc1N1CCN(C(=O)CSc2ncccc2-c2nc3ccccc3[nH]2)CC1	-2	82	13	2	0	2
